# According to PubChem BioAssay (NCATS):
# Results filed as inconclusive are left out. Values without a mark were called inactive. Active and inactive are the calls of the source. Calls follow the shape of the dose curve; as a rule, active = well fitted inhibition curve with a large enough effect; inconclusive = small, poorly fitted or top-dose-only effect; inactive = flat fitted curve, though single readings scatter.
# Experiments:
# [1] = qHTS profiling for inhibitors of Plasmodium falciparum proliferation (AID 504749); also: nearly all actives have a fitted effect of over 60% in size;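 as to activity, negative = inhibition: 0% = DMSO vehicle and full inhibition = artemisinin control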; conditions: P. falciparum in erythrocytes, SYBR Green DNA, 72 h
# How it was run: (§1)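 Quantitative HTS: compounds pinned into medium, infected erythrocytes added (0.3% parasitemia, 2.5% hematocrit), 72 h culture at 37 C under 5% CO2. Saponin/Triton lysis with SYBR Green I, overnight RT, then fluorescence read.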
# 3D7 = test: as above; conditions: P. falciparum in erythrocytes, SYBR Green DNA, 72 h; series mostly up to 28.7 µM
# How it was run: as §1
# 7G8 = test: as above; conditions: P. falciparum in erythrocytes, SYBR Green DNA, 72 h; series mostly up to 28.7 µM
# How it was run: as §1
# [2] = at 28.7 µM (top of the series), parasite line A
# [3] = at 28.7 µM (top of the series), parasite line B
# [4] = at 12.8 µM (top of the series), parasite line A
# Potency is read from the fitted curve at half-maximal effect.
smiles,measurement,setting,value
Clc1ccccc1Cl,"activity, negative = inhibition",[1]; [2],6.5%
same,Potency,3D7,inactive
same,Potency,7G8,inactive
O=C1CCCCC1CN1CCCCC1 (stereo not given),"activity, negative = inhibition",[1]; [2],6.14%
same,"activity, negative = inhibition",[1]; [3],5.73%
same,Potency,3D7,inactive
same,Potency,7G8,inactive
CCC1(c2ccccc2)C(=O)NC(=O)NC1=O,"activity, negative = inhibition",[1]; [2],5.22%
same,"activity, negative = inhibition",[1]; [3],9.88%
same,Potency,3D7,inactive
same,Potency,7G8,inactive
ClC1C(Cl)C(Cl)C(Cl)C(Cl)C1Cl (stereo not given),"activity, negative = inhibition",[1]; [2],10.1%
same,"activity, negative = inhibition",[1]; [3],13.2%
same,Potency,3D7,inactive
same,Potency,7G8,inactive
CCCN1CCCC2Cc3[nH]ncc3CC21 (stereo not given),"activity, negative = inhibition",[1]; [2],7.25%
same,"activity, negative = inhibition",[1]; [3],13.9%
same,Potency,3D7,inactive
same,Potency,7G8,inactive
N#CC(C#N)=Cc1cc(O)c(O)c(O)c1,Potency,[1]; parasite line A,11.2 µM (active)
same,Potency,[1]; parasite line B,11.2 µM (active)
same,Potency,3D7,10 µM (active)
same,Potency,7G8,4.47 µM (active)
O=c1[nH]c(=O)n(Cl)c(=O)n1Cl,"activity, negative = inhibition",[1]; [2],-5.08%
same,"activity, negative = inhibition",[1]; [3],11.2%
same,Potency,3D7,inactive
same,Potency,7G8,inactive
O=c1c2ccccc2[se]n1-c1ccccc1,Potency,7G8,8.91 µM (active)
CNC(=O)Oc1ccccc1C(=O)Nc1ccccc1,Potency,[1]; parasite line B,11.2 µM (active)
same,Potency,3D7,inactive
same,Potency,7G8,10 µM (active)
F/C(COc1ccc2c(c1)[nH]c1ccccc12)=C1/CN2CCC1CC2,Potency,[1]; parasite line B,10 µM (active)
same,Potency,7G8,5.01 µM (active)
C[C@@H](Cc1ccccc1)NCCC(c1ccccc1)c1ccccc1,"activity, negative = inhibition",[1]; [4],-17.6%
same,Potency,7G8,4.47 µM (active)
O=[N+]([O-])c1ccccc1,"activity, negative = inhibition",[1]; [2],-4.98%
same,"activity, negative = inhibition",[1]; [3],4.83%
same,Potency,3D7,inactive
same,Potency,7G8,inactive
C[C@H]1CCC[C@H](O)CCCCCc2cc(O)cc(O)c2C(=O)O1,"activity, negative = inhibition",[1]; [3],-17.3%
same,Potency,3D7,inactive
same,Potency,7G8,12.6 µM (active)
CN1CCCC(=C(c2cccs2)c2cccs2)C1,"activity, negative = inhibition",[1]; [3],-19.2%
same,Potency,3D7,inactive
CCC1(C)CC(=O)NC(=O)C1,"activity, negative = inhibition",[1]; [4],7.23%
same,"activity, negative = inhibition","[1]; at 12.8 µM (top of the series), parasite line B",5.64%
same,Potency,3D7,inactive
same,Potency,7G8,inactive
Clc1ccc(Cl)cc1,"activity, negative = inhibition",[1]; [2],7.27%
same,Potency,3D7,inactive
same,Potency,7G8,inactive
CC(C)(O)C1C2OC(=O)C1C1(O)CC3OC34C(=O)OC2C14C (stereo not given),"activity, negative = inhibition",[1]; [2],13.7%
same,"activity, negative = inhibition",[1]; [3],0.0355%
same,Potency,3D7,inactive
same,Potency,7G8,inactive
